Measurements published in article PMC5700166.

Tests used:
Assay in all cases: protein-binding microarray (PBM); PBM: ~300 nM protein, 6 mM HEPES pH 7.8, 80 mM KCl, 0.5 mM EDTA, 0.5 mM EGTA, 6% glycerol, 35 ng/ul poly-dIdC, 1% milk, 1 h, room temperature; Ap Aiptasia and Nv Nematostella (sea anemones) / Co Capsaspora / Aq Amphimedon (sponge) / Dm Drosophila / Hu human; RHD is the Rel homology domain; high values mean tight binding
Conditions in all cases: dsDNA, one strand shown
GST-Ap-NF-kB RHD = target: T1, GST-Ap-NF-kB RHD (Exaiptasia pallida (Aiptasia), UniProt A0A913YAJ5 2-422)
T1 sequence: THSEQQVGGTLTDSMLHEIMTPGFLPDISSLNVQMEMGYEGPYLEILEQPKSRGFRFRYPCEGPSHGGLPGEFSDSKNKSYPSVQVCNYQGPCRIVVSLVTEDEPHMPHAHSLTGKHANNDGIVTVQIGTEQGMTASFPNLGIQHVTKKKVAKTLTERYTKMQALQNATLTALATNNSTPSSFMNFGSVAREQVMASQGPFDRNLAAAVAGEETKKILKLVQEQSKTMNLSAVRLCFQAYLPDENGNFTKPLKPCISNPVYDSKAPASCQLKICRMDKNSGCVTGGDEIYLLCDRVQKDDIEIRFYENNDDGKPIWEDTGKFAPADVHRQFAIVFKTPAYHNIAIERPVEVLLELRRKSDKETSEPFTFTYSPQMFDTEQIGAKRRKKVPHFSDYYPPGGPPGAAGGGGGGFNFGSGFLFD

[1] = target: T2, GST-Nv-NF-kB (Cys allele) (Nematostella vectensis, UniProt E5G601 2-411)
T2 sequence: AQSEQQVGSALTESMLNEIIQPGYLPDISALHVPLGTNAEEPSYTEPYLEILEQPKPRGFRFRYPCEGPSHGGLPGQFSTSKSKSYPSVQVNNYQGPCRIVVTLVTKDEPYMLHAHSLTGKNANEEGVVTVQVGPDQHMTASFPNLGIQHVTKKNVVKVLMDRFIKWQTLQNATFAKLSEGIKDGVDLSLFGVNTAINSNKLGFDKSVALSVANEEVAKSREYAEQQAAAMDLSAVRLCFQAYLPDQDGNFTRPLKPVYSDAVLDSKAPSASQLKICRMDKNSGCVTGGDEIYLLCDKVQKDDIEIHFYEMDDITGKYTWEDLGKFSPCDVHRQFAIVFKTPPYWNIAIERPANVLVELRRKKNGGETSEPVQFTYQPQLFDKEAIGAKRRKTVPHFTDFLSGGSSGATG

GST-Dm-Relish = target: T3, GST-Dm-Relish (Drosophila melanogaster, UniProt Q94527 99-473)
T3 sequence: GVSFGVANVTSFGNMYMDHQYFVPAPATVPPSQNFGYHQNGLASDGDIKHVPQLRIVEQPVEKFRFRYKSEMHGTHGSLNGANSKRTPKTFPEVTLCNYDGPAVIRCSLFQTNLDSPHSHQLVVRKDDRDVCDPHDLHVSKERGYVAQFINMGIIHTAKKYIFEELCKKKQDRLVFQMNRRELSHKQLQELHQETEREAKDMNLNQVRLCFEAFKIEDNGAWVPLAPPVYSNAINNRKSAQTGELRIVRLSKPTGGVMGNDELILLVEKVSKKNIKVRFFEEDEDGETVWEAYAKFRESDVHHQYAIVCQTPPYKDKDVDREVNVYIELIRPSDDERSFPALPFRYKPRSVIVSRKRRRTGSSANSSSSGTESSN

GST-Aq-NF-kB = target: T4, GST-Aq-NF-kB (Amphimedon queenslandica, UniProt A9Y5G7 2-389)
T4 sequence: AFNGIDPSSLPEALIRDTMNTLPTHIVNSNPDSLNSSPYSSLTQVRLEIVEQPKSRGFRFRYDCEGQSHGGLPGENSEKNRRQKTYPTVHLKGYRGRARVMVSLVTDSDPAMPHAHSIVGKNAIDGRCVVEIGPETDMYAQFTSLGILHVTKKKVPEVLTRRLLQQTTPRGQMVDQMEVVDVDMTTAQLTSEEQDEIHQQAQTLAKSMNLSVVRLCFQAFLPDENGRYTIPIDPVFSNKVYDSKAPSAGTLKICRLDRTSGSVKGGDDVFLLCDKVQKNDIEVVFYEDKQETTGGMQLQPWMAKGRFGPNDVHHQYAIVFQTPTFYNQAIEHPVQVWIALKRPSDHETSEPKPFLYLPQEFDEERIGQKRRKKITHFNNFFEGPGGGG

| Sequence | binding signal (GST-Ap-NF-kB RHD) [z-score] | binding signal [1] [z-score] | binding signal (GST-Dm-Relish) [z-score] | binding signal (GST-Aq-NF-kB) [z-score] |
| --- | --- | --- | --- | --- |
| CCGATTAACATCAGGAACGCCCCTGATGTTAATCGGGTCTTGATTCGCTTGACGCTGCTG | 3.09 | 3.22 | 2.09 | 5.42 |
| CCGATTAACATCAGGAATGTCCCTGATGTTAATCGGGTCTTGATTCGCTTGACGCTGCTG | 3.06 | 5.35 | 3.4 | 6.41 |
| CCGATTAACATCAAAAAATACCATGATGTTAATCGGGTCTTGATTCGCTTGACGCTGCTG | 1.11 | 1.58 | 4.53 | 2.23 |
| CCGATTAACATCAGAAAATGCCCTGATGTTAATCGGGTCTTGATTCGCTTGACGCTGCTG | 1.93 | 2.33 | 2.42 | 3.47 |
| CCGATTAACATCAGGGATATCCATGATGTTAATCGGGTCTTGATTCGCTTGACGCTGCTG | 1.84 | 1.09 | 2.52 | 2.44 |
| CCGATTAACATCAAAAATTTACCTGATGTTAATCGGGTCTTGATTCGCTTGACGCTGCTG | 1.32 | 3.04 | 4.45 | 2.7 |
| CCGATTAACATCACGGAATTACCTGATGTTAATCGGGTCTTGATTCGCTTGACGCTGCTG | 1.02 | 1.63 | 3.44 | 3.88 |
| CCGATTAACATCAGGAAACTACCTGATGTTAATCGGGTCTTGATTCGCTTGACGCTGCTG | 1.63 | 2.51 | 4.48 | 4.72 |
| CCGATTAACATCAGGGAAGCCCATGATGTTAATCGGGTCTTGATTCGCTTGACGCTGCTG | 1.18 | 1.19 | 8.29 | 3.64 |
| CCGATTAACATCAGGAAGTCCCATGATGTTAATCGGGTCTTGATTCGCTTGACGCTGCTG | 4.82 | 5.32 | 6.71 | 4.99 |
| CCGATTAACATCAGAAAATTACCTGATGTTAATCGGGTCTTGATTCGCTTGACGCTGCTG | 2.06 | 3.89 | 4.45 | 3.25 |
| CCGATTAACATCAAGGACTTCCCTGATGTTAATCGGGTCTTGATTCGCTTGACGCTGCTG | 2.9 | 3.39 | 6.91 | 5 |
| CCGATTAACATCAGGACTATCCCTGATGTTAATCGGGTCTTGATTCGCTTGACGCTGCTG | 1.82 | 2.61 | 1.48 | 5.97 |
| CCGATTAACATCAGGACTTTACCTGATGTTAATCGGGTCTTGATTCGCTTGACGCTGCTG | 1.18 | 3.27 | 5.92 | 4.69 |
| CCGATTAACATCAAGGGGGTCCCTGATGTTAATCGGGTCTTGATTCGCTTGACGCTGCTG | 5.89 | 3.29 | 7.16 | 4.47 |
